Mtb UGM inh: blocks M. tuberculosis UGM enzyme | P9WIQ1 | 320,000 compounds, 0.06% hits | inhibition, % at 10 µM | purified UGM, fluorescence polarization probe displacement; in the data active means inhibition above about 10%, passing the limit was not always enough
Mtb betalactam: beta-lactam sensitization of Mtb H37Rv. M. tuberculosis H37Rv growth with meropenem, percent inhibition. inhibition, % at 25 µM. 330,000 compounds, 0.27% hits. AID 434955; call rule not given here;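 further: growth measured after seven days incubation then overnight dye step; 0% = bacteria only wells and 100% = bacteria with antibiotic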
Rv3671c inh: inhibitors of M. tuberculosis serine protease Rv3671c; inhibition, % at 5.96 µM; 320,000 compounds, 0.048% hits; in the data active means inhibition above about 38%;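 further: extracellular domain of Rv3671c used as enzyme; 0% = enzyme with DMSO and 100% = no enzyme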
Mtb FBA inh: Mtb fructose-bisphosphate aldolase inhibition | inhibition, % at 1 µM | 360,000 compounds, 2.3% hits | P9WQA3 | purified M. tuberculosis FBA, fluorescence read-out; in the data active means inhibition above about 27%;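 further: 0% = vehicle and 100% = reference inhibitor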
GDH-TPI counter: GDH-TPI coupled enzyme inhibition counter-screen | 360,000 compounds, 1.2% hits | inhibition, % at 4.8 µM | GDH-TPI coupled enzyme counterscreen, NADH absorbance; in the data active means inhibition above about 30%;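 further: 0% = DMSO wells and 100% = wells lacking the enzyme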
RecA splice inh: Mtb RecA intein splicing inhibition. cell-free RecA intein splicing, fluorescence. inhibition, % (test concentration not listed). AID 2221. P9WHJ3. 290,000 compounds, 0.75% hits; in the data active means inhibition above about 30%;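 further: 0% = vehicle wells and 100% = reference inhibitor control wells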
Target sequence (P9WHJ3 whole entry, looked up, canonical isoform): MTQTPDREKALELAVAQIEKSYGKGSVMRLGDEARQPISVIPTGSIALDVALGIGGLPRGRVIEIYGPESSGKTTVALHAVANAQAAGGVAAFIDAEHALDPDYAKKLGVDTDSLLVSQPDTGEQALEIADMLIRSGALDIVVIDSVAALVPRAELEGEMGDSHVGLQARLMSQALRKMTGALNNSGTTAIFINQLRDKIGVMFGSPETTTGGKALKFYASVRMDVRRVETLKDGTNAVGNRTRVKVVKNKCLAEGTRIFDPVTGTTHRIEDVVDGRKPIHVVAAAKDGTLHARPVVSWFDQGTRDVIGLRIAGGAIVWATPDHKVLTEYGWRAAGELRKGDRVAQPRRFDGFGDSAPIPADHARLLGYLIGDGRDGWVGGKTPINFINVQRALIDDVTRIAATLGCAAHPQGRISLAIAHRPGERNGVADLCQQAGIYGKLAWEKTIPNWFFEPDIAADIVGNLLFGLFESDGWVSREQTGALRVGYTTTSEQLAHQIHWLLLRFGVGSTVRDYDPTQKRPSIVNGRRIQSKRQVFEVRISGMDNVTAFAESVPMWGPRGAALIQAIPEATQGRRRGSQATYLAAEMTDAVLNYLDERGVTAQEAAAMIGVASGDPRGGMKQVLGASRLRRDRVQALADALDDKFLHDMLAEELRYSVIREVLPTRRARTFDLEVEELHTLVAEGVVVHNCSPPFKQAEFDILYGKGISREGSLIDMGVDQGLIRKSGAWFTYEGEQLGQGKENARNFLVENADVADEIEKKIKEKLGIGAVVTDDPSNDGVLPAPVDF
Starred values were filed as active, the others as inactive; ? = inconclusive; nt = no result given; + = active, no number. Sampled rows, rich in hits. Any-hit rate of the full collection: about 4%.

SMILES	Mtb UGM inh	Mtb betalactam	Rv3671c inh	Mtb FBA inh	GDH-TPI counter	RecA splice inh
COCCN(C(=O)CSc1nnc(-c2ccc(C)c(C)c2)o1)c1c(N)n(CC(C)C)c(=O)[nH]c1=O	-2	0	1	-2	-3	1
O=C(NCCc1ccccc1)c1cc(S(=O)(=O)N2CCCCC2)c[nH]1	nt	nt	nt	7	6	nt
C#CCOCCOCCOCCNc1nc(N2CCN(C(=O)CCCCCCCCCCNC(=O)[C@H](CCCCN)n3cc(C[C@@H](C)CC)nn3)CC2)nc(N2CCN(C(=O)CCCCCCCCCCNC(=O)[C@H](CCCCN)n3cc(C[C@@H](C)CC)nn3)CC2)n1	-2	65	-13	3	-8	66*
Cc1c(NC(=O)C(C)NCC2CCCO2)c(=O)n(-c2ccccc2)n1C (stereo not drawn)	-1	-10	1	+	7	0
Cc1ccc(-n2c(C)cc(C=C3C(=O)N(C)C(=O)N(C)C3=O)c2C)cc1	nt	nt	nt	112*	12	nt
COc1ccc(CCn2c(=N)c(C(=O)NCC3CCCO3)cc3c(=O)n4ccccc4nc32)cc1 (stereo not drawn)	0	8	9	9	12	-2
Cn1c(=O)n(CCO)c(=O)c2c1nc(Br)n2Cc1ccccc1	-2	-5	nt	0	7	-2
COc1ccc(-c2nn(-c3ccccc3)cc2CNC[C@H]2O[C@@H](n3cnc4c(N)ncnc43)[C@H](O)[C@@H]2O)cc1	-1	-4	9	-2	-6	nt
Cc1cc(OCC(=O)NC2CC(C)(C)NC(C)(C)C2)c2c(C)c(C)c(=O)oc2c1	0	3	4	131*	24	-2
CCOC(=O)C1CCCN(CC(=O)N(C)c2c(N)n(Cc3ccccc3)c(=O)[nH]c2=O)C1 (stereo not drawn)	0	-1	7	0	8	nt
O=C(O)c1cn2c3c(ccc(Cl)c3c1=O)OCC2	1	1	-1	21	10	-2
Cc1ccc(C)c(C(O)c2ncc(-c3ccccc3Cl)[nH]2)c1 (stereo not drawn)	nt	nt	nt	-2	8	nt
COCc1cc(C)n(CC(=O)Nc2ccc3c(c2)OCO3)c(=O)c1C#N	-3	0	3	0	32*	-5
Cc1c(-c2ccccc2Br)nc2ccccc2c1C(=O)O	nt	nt	nt	-2	-3	nt
CC1CCCN(CC(O)COc2ccc(S(=O)(=O)N3CCCC3)cc2[N+](=O)[O-])C1 (stereo not drawn)	-1	-4	5	6	11	nt
Cc1nc2cc(-c3ccccc3)nn2c(C)c1CCC(=O)NCc1ccco1	2	1	-5	6	8	-1
CC1(C)CC(=O)C=C(NNC(=O)c2ccccc2O)C1	4	-2	-1	0	40*	-9
CCc1nc2c(OCCOc3ccc(F)cc3)cccn2c1N(C)C(=O)c1ccco1	nt	nt	nt	-3	4	nt
Cc1ccc2c(c1)c1cccc3c1n2CCN3CCC(N)=O	1	14	6	49*	6	-16
Cc1c(CCC(=O)NC2CC2)c(=O)oc2c(C)c(O)ccc12	-1	-3	0	+	21	-126
O=C(NCc1ccccn1)c1ccc(=O)oc1	0	-2	0	8	38*	-1
CCCCC(=O)N/N=C/c1ccc(-c2ccc([N+](=O)[O-])cc2)o1	1	94	4	-5	7	-3
O=C1N/C(=N/S(=O)(=O)Cc2ccccc2)S/C1=C/c1ccc2c(c1)OCO2	-1	-6	-21	3	35*	2
O=C(N/N=C/C(Cl)=C/c1ccccc1)c1cnccn1	1	19	4	-6	86*	2
O=C(NC1CCCCC1)N(CCO)Cc1cc2cc3c(cc2[nH]c1=O)OCCO3	-3	4	-3	23	13	-2
SMILES	Mtb UGM inh	Mtb betalactam	Rv3671c inh	Mtb FBA inh	GDH-TPI counter	RecA splice inh
C=CCn1c(N)c(C(=O)NCCC2=CCCCC2)sc1=S	1	14	-4	2	35*	13
CC(C)COC(=O)N1CCCCC1c1cc(C(=O)Nc2ccccc2)no1 (stereo not drawn)	nt	nt	nt	0	4	nt
CC(=O)Nc1cccc(S(N)(=O)=O)c1C	1	-4	-4	0	5	-1
COc1ccccc1C1CC(c2ccco2)=NN1c1ccccc1 (stereo not drawn)	0	8	3	148*	12	-1
C=CCn1c(-c2ccccc2)nc(=S)c2c1CC(C)(C)OC2	0	-3	-9	-2	35*	0
Cc1ccc(S(=O)(=O)CCC(=O)OCC(=O)c2cc(C)ccc2C)cc1	-1	0	-1	0	1	-1
COc1cccc(C(=O)OCC(=O)Nc2sc3c(c2C(N)=O)CCC3)c1O	nt	0	-6	2	12	nt
COc1cc(/C=N/NC(=O)c2cnccn2)ccc1O	-4	3	2	-4	34*	-3
O=C(O)c1ccccc1C1=Nc2ccc(O)cc2Oc2cc(O)ccc21	14*	-4	20	-3	10	-1
CCOC(=O)c1cccc(NC(=O)CCc2nnc3ccc(N4CCCCC4)nn23)c1	0	-4	-6	+	11	-4
NC(=O)c1ccccc1N=Cc1cccnc1	-1	-3	4	20	0	-6
CCOc1ncccc1C(=O)Nc1ccc(C)cn1	1	1	nt	-2	-4	-1
CC/C(=N/NC(=O)c1ccc(Br)cc1)c1ccc(OCCN2CCOCC2)cc1	6	4	1	0	7	0
CCN1CCN(C(=O)c2cc3c(s2)-c2ccccc2S(=O)(=O)C3)CC1	4	3	-4	-1	12	-4
O=C(CCCN1C(=O)/C(=C\c2ccccc2)SC1=S)Nc1ccc(O)cc1	1	13	2	2	18	32*
C(=N\N1CCOCC1)/c1nc(-c2ccccc2)n2ccccc12	1	-5	-7	1	34*	-2
O=C(CC1S/C(=N/N=C/C=C/c2ccccc2)NC1=O)Nc1ccc(C(=O)O)cc1 (stereo not drawn)	4	-2	-4	3	57*	-2
CCOP(=O)(OCC)c1nc(-c2ccc(C)cc2)oc1N1CCOCC1	0	3	6	169*	15	-2
Cc1cc(C)cc(Cn2ncc(Cl)c(Cl)c2=O)c1	-1	92	6	nt	nt	56*
COCCCn1c(C(=O)NC2CCCCC2C)cc2c(=O)n3cccc(C)c3nc21 (stereo not drawn)	1	8	-6	5	-4	1
C#CCn1c(=NC(=O)c2ccco2)sc2cccc(Cl)c21	-2	-11	-8	4	17	2
N#C/C(=C/c1cn(-c2ccccc2)nc1-c1cccc(S(=O)(=O)N2CCCC2)c1)C(=O)NCc1ccco1	-4	1	-59	0	31*	10
Cc1cc(N2CCOCC2)nc2ccc(NC(=O)CCC(=O)N3CCC(C)CC3)cc12	-1	?	-6	54*	0	-3
Cc1ncc([N+](=O)[O-])n1S(=O)(=O)c1cc(Cl)ccc1Cl	3	1	1	-8	-7	-1
O=C(COC(=O)CC(c1ccccc1)c1ccccc1)Nc1c(F)cccc1F	-4	8	-18	nt	nt	9

Screens deposited in PubChem by several laboratories.
